Experimental data reported in PubChem BioAssay (EPA / NIEHS).
Results filed as inconclusive are left out. Activity calls are given as the source filed them. Rule for the calls: active = hit-call score of the fitted dose curve at least 0.9, where 1 is the maximum; inconclusive = response in the unintended direction; inactive = score below 0.9.

These molecules were tested against rat Peripheral-type Benzodiazepine Receptor (PBR), Tspo (gene 24230) (UniProt P16257) (assay: NVS_MP_rPBR: NovaScreen (NVS) Membrane Protein Assay for rat Peripheral-type Benzodiazepine Receptor (PBR) (AID 2283335)).
Sequence of rat Peripheral-type Benzodiazepine Receptor (PBR), Tspo (gene 24230) (P16257 whole entry, looked up): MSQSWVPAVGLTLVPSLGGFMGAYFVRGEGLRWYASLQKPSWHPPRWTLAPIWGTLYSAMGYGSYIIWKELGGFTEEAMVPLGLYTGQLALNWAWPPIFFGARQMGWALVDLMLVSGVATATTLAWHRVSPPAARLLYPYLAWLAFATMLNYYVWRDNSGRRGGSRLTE
Outline: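 Radioligand displacement, rat kidney membrane prep, 1 h exposure, filter-based scintillation read; DMSO baseline, loss-of-signal scored. Primary screen at 25 uM in duplicate, actives followed up in concentration series.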

Row | SMILES | outcome | AC50
1 | CN(C)c1ccc(C(=O)c2ccc(N(C)C)cc2)cc1 | inactive | –
2 | Nc1ccc(N=Nc2ccccc2)cc1 | – | 11 µM (active)
3 | O=C(Nc1ccccc1)c1ccccc1I | – | 1.61 µM (active)
4 | Cc1cc(N=Nc2ccccc2C)ccc1N | – | 14 µM (active)
5 | CC(C)COC(=O)c1ccccc1C(=O)OCC(C)C | inactive | –
6 | CCCCOC(=O)c1ccccc1C(=O)OCc1ccccc1 | inactive | –

What follows are molecules tested against bovine Gamma-Aminobutyric Acid Type A Receptor Agonist (GABAR Agonist), GABRA1 (gene 780973) (UniProt P08219) (assay: NVS_LGIC_bGABAR_Agonist: NovaScreen (NVS) Ligand-Gated Ion Channel Assay for bovine Gamma-Aminobutyric Acid Type A Receptor Agonist (GABAR Agonist) (AID 2283338)).
Sequence of bovine Gamma-Aminobutyric Acid Type A Receptor Agonist (GABAR Agonist), GABRA1 (gene 780973) (P08219 whole entry, looked up): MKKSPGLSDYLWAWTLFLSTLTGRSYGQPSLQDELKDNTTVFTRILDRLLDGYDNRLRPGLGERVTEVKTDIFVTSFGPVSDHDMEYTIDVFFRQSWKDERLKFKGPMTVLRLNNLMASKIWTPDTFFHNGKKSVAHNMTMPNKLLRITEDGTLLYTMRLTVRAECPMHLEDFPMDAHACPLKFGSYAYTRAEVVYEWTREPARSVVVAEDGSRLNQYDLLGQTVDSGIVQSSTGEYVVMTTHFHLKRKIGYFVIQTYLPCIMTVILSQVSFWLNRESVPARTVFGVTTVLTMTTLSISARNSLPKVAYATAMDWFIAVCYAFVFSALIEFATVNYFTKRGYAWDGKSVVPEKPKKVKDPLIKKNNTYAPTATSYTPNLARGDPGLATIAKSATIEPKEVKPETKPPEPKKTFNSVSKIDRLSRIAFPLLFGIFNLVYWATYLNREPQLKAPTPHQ
Outline: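 Radioligand binding to bovine cerebellar membranes in agonist format, read by filter-based scintillation counting after 1 h. Primary screen in duplicate at 25 uM, with actives followed in concentration series. Gain of signal versus DMSO.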

Row | SMILES | outcome
7 | CCC12COCN1COC2 | inactive
8 | CN(C)C(=O)Nc1ccc(Cl)cc1 | inactive
9 | CCCCOC(=O)c1ccccc1C(=O)OCc1ccccc1 | inactive
10 | C=CCc1ccc2c(c1)OCO2 | inactive
